# Data from PubChem BioAssay AID624173 (National Center for Advancing Translational Sciences (NCATS), 2012).
# About 490 (0.12%) of roughly 410,000 compounds were called active. Where a call stands in place of a potency, no number is given. Roughly 1% stayed inconclusive and do not appear here. Calls follow the shape of the dose curve; as a rule, active = well fitted inhibition curve with a large enough effect; inconclusive = small, poorly fitted or top-dose-only effect; inactive = flat fitted curve, though single readings scatter. The full list was thinned out, with actives kept by preference.
# Target: pyruvate kinase (Trypanosoma brucei) (UniProt Q57TT1)
# Test: qHTS of Trypanosoma Brucei Inhibitors; also: nearly all actives have a fitted effect of over 50% in size
# Conditions: TbPYK enzyme, Kinase-Glo Plus ATP luminescence, 45 min; series mostly up to 76.8 µM
# From the text: Members of the Trypanosomatidae family of parasitic protozoans cause a spectrum of diseases throughout the tropical and subtropical world. Sleeping sickness, caused by two subspecies of Trypanosoma brucei, is endemic to areas of sub-Saharan Africa, while Chagas' disease, a manifestation of Trypanosoma cruzi infection, is prevalent throughout Central and South America. In addition, many species of Leishmania are responsible for a range of cutaneous and visceral diseases, causing ulcers, destructive lesions and kalaazar, a lethal infection of the viscera. These diseases cause severe public health and economic burdens on populations that are often already caught in a tragic cycle of poverty, poor nutrition and disease. Collectively, parasites of the trypanosomatid family infect 30 million people worldwide (~500 million live in endemic areas), and account for ~130K deaths annually. Existing treatments have developed little in the past 50 years, and suffer from toxicity, poor efficacy and resistance; the goal of this project is to develop lead drugs that will be suitable for entry into pre-clinical trials.
# Glycolysis in axenically cultured T. cruzi, representing the intracellular pathogenic stage, is also essential for these parasites. {Engel, 1987} This project aims to discover and optimize selective inhibitors of the glycolytic enzyme pyruvate kinase (PYK) from Trypanosoma brucei, the parasite that causes sleeping sickness. […] Trypanosomatid PYKs show significant differences from their human counterparts including only 47-50% sequence identity and different allosteric and activation properties.{Callens, 1992} To this end, a qHTS was done against the MLSMR to discover inhibitors.
# NIH Molecular Libraries Probe Production Network [MLPCN]
# NIH Chemical Genomics Center [NCGC]
# PI Name: Malcolm Walkinshaw, University of Edinburgh
# 2 uL of TbPYK/substrate buffer (columns 1-3, 5-48) are dispensed into Greiner white solid bottom 1536-well assay plates; column 4 receives only TEA buffer as 0x TbPYK controls. Compounds are then transferred via Kalypsys pin tool equipped with 1536-pin array (10 nL slotted pins, V&P Scientific, San Diego, CA). Following addition of compound, 2 uL of ADP (130 uM final concentration, all columns) is added to initiate the reaction. The plates are then incubated at room temperature for 45 minutes. Kinase-Glo Plus reagent is added (3 uL) and plates incubated for 10 minutes, before being transferred to a ViewLux high-throughput CCD imager (PerkinElmer) wherein single end-point measurements of luminescence are acquired using a clear filter. All reagents are diluted in an assay buffer consisting of 50 mM TEA (pH 7.2), 100 mM KCl, 10 mM MgCl2, 0.05% BSA and 0.01% Tween-20.
# All screening operations will be performed on a fully integrated robotic system (Kalypsys, San Diego, CA) containing one RX-130 and two RX-90 anthropomorphic robotic arms (Staeubli, Duncan, SC). Library plates will be screened starting from the lowest and proceeding to the highest concentration. Vehicle-only plates, with DMSO being pin-transferred to columns 5-48, will be inserted uniformly at the beginning and the end of each library in order to monitor and record any shifts in the background, which can be affected by reagent dispensers or loss in enzyme activity over time. Screening data will be corrected, normalized, and concentration-effect relationships will be derived by using publicly-available curve fitting algorithms developed in-house (http://ncgc.nih.gov/pub/openhts).
# Potency is read from the fitted curve at half-maximal effect.
row,SMILES,Potency
1,O=C(c1cc(C(F)(F)F)cc(C(F)(F)F)c1)N1CCC2(CC1)CN(c1ccncc1)C2,inactive
2,CS(=O)(=O)N1CCC2(CC1)CN(Cc1cc(C(F)(F)F)cc(C(F)(F)F)c1)C2,inactive
3,O=C(c1cccc(F)c1)N1CCC2(CCCN(Cc3ccncc3)C2)CC1,inactive
4,COc1ccc(-c2cn(-c3ccc(C)cc3)c(=O)n2CC(=O)Nc2ccc(OC)c(OC)c2)cc1,inactive
5,O=c1c(-c2cccs2)nc2cnc(Oc3ccccc3)nc2n1-c1ccccc1,inactive
6,Cn1cccc1C(=O)N1CCC2(CC1)CN(c1cccc(-c3ccccc3)c1)C2,inactive
7,COc1ccc(Oc2ncc3nc(-c4ccc(F)cc4)c(=O)n(C)c3n2)cc1,inactive
8,CCOC(=O)c1ccc(NC2=CC(c3ccc(OCC)cc3)N(c3ccc(C(=O)OCC)cc3)C2=O)cc1 (configuration not stated),inactive
9,CCOC(=O)c1c(NC(=O)CSc2cn(CCNC(=O)c3cccc(C(F)(F)F)c3)c3ccccc23)sc2c1CCC2,inactive
10,CC(=O)OC1C([N+]2(C)CCCCC2)C[C@H]2C3CC[C@H]4C[C@H](OC(C)=O)C([N+]5(C)CCCCC5)CC4(C)C3CCC12C (some centres not stated),inactive
11,COc1ccc(CNc2nc(-c3ccc(Cl)cc3)cc(C(F)(F)F)n2)cc1,inactive
12,COC(=O)N1CCC2(CCCN(Cc3ccccc3OC)C2)CC1,inactive
13,CC(=O)N1CCC2(CC1)CCN(c1ccncc1)CC2,inactive
14,CS(=O)(=O)N1CCC2(CC1)CN(c1ccncc1)C2,inactive
15,CC(=O)NC(=O)c1ccccc1O,inactive
16,CN1C(=O)C[C@H](c2ccccc2)C1=O,inactive
17,O=C(c1cc(C(F)(F)F)cc(C(F)(F)F)c1)N1CCC2(CCCN(Cc3ccncc3)C2)CC1,inactive
18,CCCC(=O)O[C@]1(C(=O)COC(=O)CC)CC[C@@H]2[C@@H]3CCC4=CC(=O)CC[C@]4(C)[C@H]3[C@@H](O)C[C@@]21C,inactive
19,COc1cc2c(cc1OC)CC(=O)N(CCCN(C)C[C@H]1Cc3cc(OC)c(OC)cc31)CC2,inactive
20,O=S(=O)(c1ccccc1)N1CCC2(CC1)CN(Cc1nccs1)C2,inactive
21,C=C1C(=CC=C2CCC[C@]3(C)[C@@H]([C@H](C)C=C[C@H](C)C(C)C)CC[C@@H]23)C[C@@H](O)C[C@@H]1O,inactive
22,O=C(Nc1cccc(F)c1)N1CCC2(CC1)CCN(S(=O)(=O)c1ccccc1)CC2,inactive
23,CNC(=O)NC(=O)CSc1nnc(-c2ccc(F)cc2)n1CC1CCCO1 (configuration not stated),inactive

row,SMILES,Potency
1,CC(=O)OCC(=O)[C@@]1(O)CC[C@@H]2[C@H]3CCC4=CC(=O)C=C[C@]4(C)[C@]3(F)[C@@H](O)C[C@@]21C,inactive
2,CC(C)(O)c1ccccc1CC[C@H](SCC1(CC(=O)O)CC1)c1cccc(/C=C/c2ccc3ccc(Cl)cc3n2)c1,inactive
3,CCOc1ccc(NC(=O)CC2C(=O)N(c3cccc(OC)c3)C(=O)N2C2CCCCC2)cc1 (configuration not stated),inactive
4,O=C(O)CCC(=O)O,inactive
5,COc1ccc(-c2nc3cnc(Oc4ccccc4)nc3n(Cc3cccs3)c2=O)cc1,inactive
6,O=C(Nc1cccc(F)c1)N1CC2(CCN(C(=O)c3cnccn3)CC2)C1,inactive
7,Cc1ccc(NC(=O)Cn2sc3ccccc3c2=O)cc1,7.94 µM (active)
8,COc1ccc(NC(=O)N2CC3(CCN(C(=O)c4cccn4C)CC3)C2)cc1,inactive
9,Cc1nc2cnc(N3CCNCC3)nc2n(Cc2ccc(F)cc2)c1=O,inactive
10,CC1N=C(N)OC1c1ccccc1 (configuration not stated),inactive
11,O=C(c1ccncc1)N1CCC2(CCN(Cc3cc(C(F)(F)F)cc(C(F)(F)F)c3)CC2)CC1,inactive
12,COc1ccc(C(=O)N2CCC3(CCCN(C(c4ccccc4)c4ccccc4)C3)CC2)cc1,inactive
13,CS(=O)(=O)N1CCC2(CC1)CN(Cc1ccccc1)C2,inactive
14,Cc1c(O)cc2c(c1C)O[C@](C)(CCC[C@H](C)CCC[C@H](C)CCCC(C)C)CC2,inactive
15,CO[C@]12CC[C@@]3(C[C@@H]1[C@](C)(O)C(C)(C)C)[C@@H]1Cc4ccc(O)c5c4[C@@]3(CCN1CC1CC1)[C@H]2O5,inactive
16,Cc1cccc([C@H](C)c2cnc[nH]2)c1C,inactive
17,O=C(c1ncn2c1c(=O)[nH]c1ccccc12)N1CCc2ccccc2C1,inactive
18,C[C@]12CC[C@@H]3c4ccc(O)cc4C[C@@H](CCCCCCCCCS(=O)CCCC(F)(F)C(F)(F)F)C3[C@@H]1CC[C@@H]2O (some centres not stated),inactive
19,COc1ccc(-n2c(C)csc2=S)cc1,inactive
20,CCc1cc(-c2nnc(SCC(=O)NC3CC3)n2C)cs1,inactive
21,COc1ccccc1OCCCn1c(-c2ccc(Cl)cc2)nc2ccccc2c1=O,inactive
22,Cc1nnc(SCC(=O)NNC(=O)c2ccc(Cl)cc2)n1CC1CCCO1 (configuration not stated),inactive
23,COc1ccnc(C[S@@](=O)[C@@H]2Nc3ccc(OC(F)F)cc3N2)c1OC,inactive

row,SMILES,Potency
1,COc1ccc(OC)c([C@H](O)CNC(=O)CN)c1,inactive
2,COc1ncc2nc(-c3ccc(Cl)cc3)c(=O)n(-c3ccccc3)c2n1,inactive
3,COc1cccc(Cn2c(=O)c(-c3cc(F)cc(F)c3)nc3cnc(OC)nc32)c1,inactive
4,Cc1cccc(C)c1NC(=O)NC1=CCCN1C,inactive
5,O=C(c1ccco1)N1CCC[C@@]2(CCN(c3ccccc3)C2)C1,inactive
6,c1csc(CN2CC3(CCNCC3)C2)n1,inactive
7,O=C(c1ccco1)N1CCC2(CC1)CCN(c1ncccn1)CC2,inactive
8,CCC(=O)N1CCc2cc(Br)cc(S(=O)(=O)Nc3ccc(C)cc3C)c21,inactive
9,COCCn1c(=O)c(-c2ccc(OC)cc2)nc2cnc(Oc3cccc(Cl)c3)nc21,inactive
10,C=C1C(=CC=C2CCC[C@@]3(C)[C@@H]2CC[C@H]3[C@H](C)CCCC(C)C)C[C@@H](O)C[C@@H]1O,inactive
11,CN1CCCC(=C(c2cccs2)c2cccs2)C1,inactive
12,Clc1ccc(-c2nc3sccn3c2C=NOCc2ccc(Cl)c(Cl)c2)cc1,inactive
13,O=C(c1cccc(F)c1)N1CCC2(CC1)CCN(c1ccccc1)CC2,inactive
14,OCC(CO)NC1C[C@](O)(CO)[C@@H](O)[C@H](O)[C@H]1O (some centres not stated),inactive
15,Cc1ccc(-c2ncc(Cl)cc2-c2ccc(S(C)(=O)=O)cc2)cn1,inactive
16,COCC(=O)N1CCC2(CCCN(c3ccccc3)C2)CC1,inactive
17,O=C1c2c(O)cccc2[C@@H]([C@@H]2O[C@H](CO)[C@@H](O)[C@H](O)[C@H]2O)c2cc(CO)cc(O)c21,inactive
18,CC(C)=CCN1CC[C@@]2(C)c3cc(O)ccc3C[C@H]1[C@@H]2C,inactive
19,CO[C@H]1C[C@@H](O[C@@H]2[C@@H](C)O[C@@H](O[C@@H]3/C(C)=C/CC4C[C@@H](C[C@]5(C=C[C@@H](C)[C@H](C6CCCCC6)O5)O4)OC(=O)[C@@H]4C=C(C)[C@@H](O)[C@H]5OC/C(=C\C=C\[C@@H]3C)[C@]54O)C[C@H]2OC)O[C@@H](C)[C@@H]1O,inactive
20,COc1ccc(-c2nc3cnc(OC)nc3n(Cc3ccc(F)cc3)c2=O)cc1,inactive
21,CC(C)CC1C(=O)N2CCCC2C2(O)OC(NC(=O)C3CC4c5cccc6[nH]cc(c56)CC4N(C)C3)(C(C)C)C(=O)N12 (configuration not stated),inactive
22,COc1ccc(Cl)cc1NC(=O)CCn1c(=O)c2cccn2c2ccccc21,inactive
23,Cc1ccnc(SC2CC(=O)N(c3ccccc3)C2=O)n1 (configuration not stated),inactive

row,SMILES,Potency
1,COCCn1c(=O)c(CCc2ccccc2)nc2cnc(N3CCNCC3)nc21,inactive
2,O=C(c1ccco1)N1CCC[C@@]2(CCN(Cc3nccs3)C2)C1,inactive
3,O=P(O)(O)OC[C@H](O)CO,inactive
4,Cc1cc2nc(-c3ccco3)c(Cc3cccc(F)c3)n2c(C)c1Br,inactive
5,COc1ccc(C(=O)N2CCC[C@@]3(CCN(C(=O)NC(C)C)C3)C2)cc1,inactive
6,COc1cc([C@@H]2c3cc4c(cc3[C@@H](O[C@@H]3O[C@@H]5CO[C@@H](C)O[C@H]5[C@H](O)[C@H]3O)[C@H]3COC(=O)[C@H]23)OCO4)cc(OC)c1OP(=O)(O)O,inactive
7,CC(C)(O/N=C(\C(=O)N[C@@H]1C(=O)N2C(C(=O)[O-])=C(C[n+]3ccccc3)CS[C@@H]12)c1csc(N)n1)C(=O)O,inactive
8,Oc1ccc(Cl)c2c1CCC2,inactive
9,S=c1[nH]nc(-c2cc(-c3ccsc3)n[nH]2)n1-c1ccccc1,2.82 µM (active)
10,COc1cc(C[C@H]2NCCc3cc(O)c(O)cc32)cc(OC)c1OC,inactive
11,CCNc1ncc2ncc(=O)n(CCc3ccccc3)c2n1,inactive
12,CCOc1ccc(N2C(=O)/C(=C/c3ccc(C)o3)N(C)C2=S)cc1,28.2 µM (active)
13,O=C1NC(=O)N(c2ccccc2)C(=O)/C1=C/c1ccc([N+](=O)[O-])s1,17.8 µM (active)
14,C/C=C/C=N/NC(=O)c1ccncc1,inactive
15,COCCn1c(=O)c(-c2cc(F)cc(F)c2)nc2cnc(N3CCNCC3)nc21,inactive
16,COC(=O)N1CCC[C@@]2(CCN(C(=O)NC(C)C)C2)C1,inactive
17,O=C(c1csnn1)N1CCC[C@@]2(CCN(Cc3nccs3)C2)C1,inactive
18,CCOc1ccc(N(Cc2ccccc2)C(=O)c2nc(S(C)(=O)=O)ncc2Cl)cc1,inactive
19,CC[N+]1(CCOC(=O)C(O)(c2ccccc2)c2ccccc2)CCCCC1,inactive
20,COc1ccccc1CN1CC2(CCN(S(=O)(=O)c3ccccc3)CC2)C1,inactive
21,CCCN(CC)[C@@H](CC)C(=O)Nc1c(C)cccc1C,inactive
22,CC(C)NC(=O)N1CC[C@@]2(CCCN(C(=O)c3cccc(F)c3)C2)C1,inactive
23,Cc1ccc(C)c2c1cc(C)c1nnc(SCC(=O)Nc3cccc(C(=O)O)c3)n12,6.31 µM (active)
